SMILES strings stand for the structures. This is part of a sample that, as a whole, favours compounds with a hit. Of some 83,000 tested, about 20% had one in any assay.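 Testing used 96-well plates and a 48-hour single-concentration exposure. Example: -40 means 40% of the starting cells died.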 Values without a mark were called inactive. Active and inactive are the calls of the source. Rule for the calls: active = growth percent below 10; inactive = the rest.

The text below walks through data of PubChem BioAssay (NCI).

One experiment has as its system COLO 205 colon. The experiment is described as follows: NCI-60 one-dose screen, 48 h (100 = growth as untreated, 0 = no growth, -100 = all killed). Conditions: 10 µM unless noted.
On to `COc1ccc(C2=Nc3c/c(=C\c4c(O)[nH]c5cc(Cl)ccc45)ccc3=N2)cc1`, for which the growth is 3.61% (active).
Same read-out and setting: in the case of `CCCCCCCCCCCCCCCCCCOc1ccccc1CC(=O)NCC[N+]1(C)CCOCC1` it was 37.6%; in that of `Cc1ccc(-c2cc(C(=O)N3N=C(c4ccc(N)cc4)CC3c3ccc(Cl)cc3)c3ccccc3n2)cc1` (stereo not drawn), 2.01% (active).
On the same count and under the same terms, in the case of `O=C(CN1C(=O)/C(=C/c2ccco2)SC1=S)NCCc1c[nH]c2ccc(F)cc12` it was 115%; in that of `CCN(CC)CCN(CCN(CC)CC)c1ccccc1`, 97.8%.
Still for that read-out and setting: for `COc1cc(C(=O)C(=O)c2cc(OC)c(O)c(OC)c2)cc(OC)c1O` the value was 105%; for `O=C(/C=C/c1ccc(Br)cc1)c1ccc(-n2cc(CN3CCN(c4cc5c(cc4F)c(=O)c(C(=O)O)cn5C4CC4)CC3)nn2)cc1`, 107%.

The subject of the next experiment is DU-145 prostate. Described as above. Conditions: 10 µM unless noted.
Consider `Fc1ccc(COc2ccc(Nc3ncnc4sc5c(c34)CCCC5)cc2)cc1`, for which the growth is 96.8%.
On the same count and under the same terms, in the case of `COc1cc(C2Cc3ncccc3-c3[nH]c(=O)c4cccnc4c32)cc(OC)c1OC` (stereo not drawn) it was 23%; in that of `O=C(c1ccc(Cl)cc1Cl)N1c2ccccc2Sc2ccccc21`, 65.2%; in that of `O=C(N/N=C/c1ccc([N+](=O)[O-])cc1)c1ccc2nc(-c3ccc(Cl)cc3)[nH]c2c1`, 42%.
For the molecule `O=C(NCc1ccccc1O)c1cccc2ccccc12`, the growth is 95.6%.
On the same count and under the same terms, for `CC1=C(C(=O)n2c3ccccc3c3ccccc32)C(c2cccc([N+](=O)[O-])c2)C(C(=O)n2c3ccccc3c3ccccc32)=C(C)N1` the value was 103%; for `COc1ccc(/C=C/C(=O)c2ccc(NC(=O)CSc3nnc(-c4cc(-c5ccccc5)nc5ccccc45)n3-c3ccccc3)cc2)cc1`, 94.9%.
Same read-out and setting: in the case of `Cn1cc(-c2nc(-c3c[nH]c4ccncc34)cs2)c2cc(Br)ccc21` it was -95.9% (active).
In the case of `C#Cc1cccc(Oc2ccc(NC(=O)CCl)cc2)c1`, the growth was 72% [8.25 µM].
For the molecule `CC1(C)CC[C@]2(C(=O)N3CCOCC3)CC[C@]3(C)C(=CC[C@@H]4[C@@]5(C)C/C(=C/c6ccncc6)C(=O)C(C)(C)[C@@H]5CC[C@]43C)[C@@H]2C1`, the growth was 21.7%.
In the case of `CC(C)c1ccc(NC(=O)Nc2ccc(NC(=O)c3ccccc3N)cc2)cc1`, the growth was 79.2%.
On the same count and under the same terms, in the case of `Cc1cc(C(=O)Nc2cc(Nc3ncccc3-c3ncnc4nc[nH]c34)ccc2F)cc(C(F)(F)F)c1` it was 74.8%; in that of `COc1cc2c3c(n(CCCCNCCCn4c5c(c6cc(OC)c(OC)cc6c4=O)C(=O)c4cc6c(cc4-5)OCO6)c(=O)c2cc1OC)-c1cc2c(cc1C3=O)OCO2`, 99.1%; in that of `CNC(=O)c1c(NC(=O)c2ccc(C(C)(C)C)cc2)sc2c(CN(C)C)c(O)ccc12`, 24.7%.
Still for that read-out and setting: for `CCCCn1sc(=O)n(Cc2ccc(CNC(=O)OCc3ccc4c(Cl)cc(Cl)c(O)c4n3)cc2)c1=O` the value was 58.5%.
On to `O=C1Nc2ccc(F)cc2/C1=N/c1nnc(Sc2ccccc2)s1`, for which the growth was 105%.
The same measure, in the same setting: for `N#Cc1c(N2CCOCC2)nc(=S)[nH]c1-c1ccccc1` the value was 87.6%; for `O=C(CSc1nnc2sc(Nc3cccc(Cl)c3)nn12)c1ccc(F)cc1`, 104%; for `C=C(CO)[C@@H]1CC[C@]2(COC3CCCCO3)CC[C@]3(C)[C@H](CC[C@@H]4[C@@]5(C)C=C(C=O)C(=O)C(C)(C)[C@@H]5CC[C@]43C)[C@@H]12` (stereo partly drawn), -98% (active).
For `COc1ccc(-c2cc(C(=O)N3N=C(c4ccc(N)cc4)CC3c3ccccc3)c3ccccc3n2)cc1` (stereo not drawn), the growth is 21.8%.
Still for that read-out and setting: for `COc1ccc(-c2cc(-c3cc(OC)c(OC)c(OC)c3)c(C#N)c(=O)n2CCCCCC(=O)NO)cc1` the value was 92.5%.
As to `Cn1ccnc1C(=O)/C=C/c1ccc(C(=O)Nc2ccc(F)cc2)cc1`, the growth was 19.9%.
For `C=C1C(=O)O[C@H]2[C@H]1CC/C(COC(=O)NCCCCCCCCNC(=O)OC/C1=C/CC[C@@]3(C)O[C@H]3[C@H]3OC(=O)C(=C)[C@@H]3CC1)=C\CC[C@@]1(C)O[C@@H]21`, the growth is -92.1% (active).
Same read-out and setting: for `C/C(C=O)=C\c1ccc2c(c1)OCO2` the value was 108%; for `COc1cccc(/C=C/C(=O)c2cc3c(N)c(C(=O)Nc4cccc(Cl)c4C)sc3nc2C)c1`, 4.37% (active); for `COC(=O)/C=C1/SC(=Nc2cccc(Cl)c2)N(CCc2c[nH]c3ccc(O)cc23)C1=O`, 14.4%.
